In ChEMBL document CHEMBL3988442, “University of Dundee, Small-Polar-MMV Screening Library” (2021):

Molecular target: AMP-activated protein kinase, AMPK (Homo sapiens) (UniProt P54646+O43741+P54619+Q9UGJ0+Q9Y478+Q13131+Q9UGI9)
Experiment: AMP-dependent Kinase enzyme assay. An in vitro enzyme assay that detects ADP turnover that is directly proportional to AMPK activity. This uses naive AMPK that is activated during the assay with MK-8722
Type: functional
Set-up: scale not given: direction of the effect not stated beside the values
Details: 30 µM

Structure (SMILES)	Percent Effect [%]
NC(=O)N1CCCCCC1C1CCN(c2nccc(C(F)(F)F)n2)CC1 (stereo not given)	-5.81
CSCC(C)(O)CNS(=O)(=O)c1cccc(Cl)c1 (stereo not given)	-5.75
O=C(COc1ccc(-n2cccn2)nn1)NC1CCCCC1	-0.431
CC(C)[C@@H]1CN(c2ccc(F)cn2)C[C@H]1NS(C)(=O)=O	-3.59
O=S(=O)(NCCCn1cncn1)c1ccc2c(c1)CCC2	8.86
COc1ccc(NC(=O)N2CCOCC(CN(C)C)C2)c(C)c1 (stereo not given)	1.75
CCC(CN1CCCC1)n1cncc1-c1cnn(-c2ccc(F)cc2)c1 (stereo not given)	12.9
CC(O)Cc1cn(CC2CCN(C3CCSCC3)CC2)nn1 (stereo not given)	-7.5
CCCc1nnc(N2CCC(N3CCCC(O)C3)CC2)o1 (stereo not given)	4.12
O=C(CCn1cc(Cl)cn1)N1CCCC(O)(CO)CC1 (stereo not given)	-3.36
O=C(NCC(O)Cc1ccccc1)c1ccc2[nH]c(=O)[nH]c2c1 (stereo not given)	11.7
Cc1cccc(C)c1Oc1ncccc1CNC(=O)C1COC(=O)N1 (stereo not given)	-10.7
Cc1ccc(-c2cc(C(=O)N(C)Cc3noc4c3CCCC4)[nH]n2)s1	-10.3
CC1CN(C)CCN1C(=O)c1cccn1Cc1cccs1 (stereo not given)	3.93
Cc1ccc(C(=O)NC2CCN(S(C)(=O)=O)CC2)c(=O)[nH]1	1.76
CC(NC(=O)NCc1ccccn1)c1cccs1 (stereo not given)	-0.209
Cc1cc(NC(=O)C2CCN(c3nnc(C)c(C)c3C#N)CC2)no1	-48.4
CC(C)Cc1cc(CNC(=O)c2cccc3c2OCC3)no1	3.36
Cc1ccc(-c2cc(CN(CC(N)=O)CC(C)C)on2)cc1	-6.41
Cc1noc(C)c1CCCNC(=O)Nc1ccc2c(c1)CC(=O)N2	33.6

Structure (SMILES)	Percent Effect [%]
Cc1cc(CN(C)c2nc(-c3ccco3)nc3c2CCN(C)CC3)on1	6.52
COCCn1ccnc1C1CCN(C(=O)CSc2nnc(C)o2)CC1	-0.22
CC1(C)OC(=O)N(CCCOc2ccc(F)cc2)C1=O	-0.642
COc1ccc(C(=O)N2C[C@@H](O)[C@H](NCc3ncccc3C)C2)cc1	-3.45
CC(=O)NCC1CCCN(C(=O)Cc2c(C)noc2C)C1 (stereo not given)	-3.15
Cc1csc(CCNC(=O)N2CCC(C(N)=O)CC2)n1	-10.8
Cc1noc(C2CCN(Cn3cc(Cl)cn3)CC2)n1	2.75
Cc1cnn(C2CN(CCOc3ccc(C#N)cc3)C2)c1	5.88
CCOCCNCc1cc(O)c2cc(C)ccc2n1	-3.23
Cc1ccc(NC(=O)CN[C@H](C(N)=O)C(C)C)cc1F	-14.9
CN(CCc1ncnn1-c1ccccc1Cl)C1CCS(=O)(=O)C1 (stereo not given)	-10
CN1CCN([C@H]2CCN(C(=O)c3nn(C)cc3Cl)C[C@H]2CCCO)CC1	4.08
CC(c1ccc(F)cc1F)N1CCN(CCN2CCCC2=O)CC1 (stereo not given)	-18
O=c1c(CN2CCCCC2)coc2ccc(Cl)cc12	-4.07
COc1cc(CN2CC[C@@H](N3CCCCCC3)[C@H](O)C2)cc(Cl)c1OC	13.6
CCC(C)(CC(=O)OC)NCc1noc(C)n1 (stereo not given)	1.21
CN(C)C(=O)Cn1cnc2c(Br)cccc2c1=O	-4.74
CCc1ncc2c(n1)CN(c1cc(NCCO)nc(N)n1)C2	-219
COc1ccccc1Oc1ncccc1CNC(=O)C1COC(=O)N1 (stereo not given)	-13.1
COc1cccc(-n2cc(CN(C)Cc3ccnc(C(C)C)n3)cn2)c1	-12.4
